Test results as given in PubChem BioAssay.

How the values were obtained:
[1] = test system: Botulinum neurotoxin type F light chain protease (Clostridium botulinum); assay: Clostridium botulinum type F light chain protease inhibitors, microsphere substrate cleavage, validation (AID 588459); details: multiplex microsphere protease substrate cleavage assay, flow cytometry; at 10 µM; stronger effect = higher value
[2] = molecular target: Botulinum neurotoxin type A (Clostridium botulinum) (UniProt P0DPI0); assay: BoNT/A light chain protease inhibitors, biochemical, multiplex microsphere flow cytometry, validation set (AID 588460); details: at 10 µM, stronger effect = higher value
Sequence of Botulinum neurotoxin type A (Clostridium botulinum) (P0DPI0 whole entry, looked up): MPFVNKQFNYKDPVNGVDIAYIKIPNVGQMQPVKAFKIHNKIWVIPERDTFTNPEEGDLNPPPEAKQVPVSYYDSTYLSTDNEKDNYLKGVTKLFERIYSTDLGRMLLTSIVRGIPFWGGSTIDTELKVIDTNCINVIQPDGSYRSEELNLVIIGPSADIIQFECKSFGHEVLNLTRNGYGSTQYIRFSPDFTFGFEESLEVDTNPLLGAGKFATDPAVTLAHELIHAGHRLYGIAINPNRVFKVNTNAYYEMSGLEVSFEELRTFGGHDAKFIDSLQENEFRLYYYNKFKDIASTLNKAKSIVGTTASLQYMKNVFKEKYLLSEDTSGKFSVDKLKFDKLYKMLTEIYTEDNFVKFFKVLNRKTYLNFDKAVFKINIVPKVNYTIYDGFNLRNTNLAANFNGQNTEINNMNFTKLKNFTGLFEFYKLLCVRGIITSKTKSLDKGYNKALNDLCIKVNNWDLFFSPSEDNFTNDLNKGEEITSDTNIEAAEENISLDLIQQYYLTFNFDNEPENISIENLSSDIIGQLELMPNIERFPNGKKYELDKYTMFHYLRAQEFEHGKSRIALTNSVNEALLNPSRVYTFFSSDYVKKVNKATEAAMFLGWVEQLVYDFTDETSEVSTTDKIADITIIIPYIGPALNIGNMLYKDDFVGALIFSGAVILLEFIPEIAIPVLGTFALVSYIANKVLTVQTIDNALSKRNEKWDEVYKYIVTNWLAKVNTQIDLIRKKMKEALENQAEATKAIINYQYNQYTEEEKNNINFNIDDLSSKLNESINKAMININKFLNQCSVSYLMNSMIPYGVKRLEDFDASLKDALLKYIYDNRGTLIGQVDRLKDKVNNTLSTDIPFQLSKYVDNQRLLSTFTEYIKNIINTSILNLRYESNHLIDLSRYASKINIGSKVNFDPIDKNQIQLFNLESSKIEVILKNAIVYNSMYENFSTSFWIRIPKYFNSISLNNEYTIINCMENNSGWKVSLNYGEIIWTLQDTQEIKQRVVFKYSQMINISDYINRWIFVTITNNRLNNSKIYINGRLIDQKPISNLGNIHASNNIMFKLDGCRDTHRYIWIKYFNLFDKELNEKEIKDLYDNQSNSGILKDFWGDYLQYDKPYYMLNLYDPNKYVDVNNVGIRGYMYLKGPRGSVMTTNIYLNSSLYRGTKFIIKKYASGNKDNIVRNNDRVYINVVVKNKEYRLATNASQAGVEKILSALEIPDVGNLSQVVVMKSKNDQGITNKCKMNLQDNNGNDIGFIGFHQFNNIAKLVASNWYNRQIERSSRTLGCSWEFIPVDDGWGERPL

[3] = molecular target: Lethal factor (Bacillus anthracis) (UniProt P15917); assay: Bacillus anthracis lethal factor inhibition, microsphere flow cytometry protease assay, validation at 10 µM (AID 588461); details: multiplex microsphere protease cleavage assay, stronger effect = higher value
Sequence of Lethal factor (Bacillus anthracis) (P15917 whole entry, looked up): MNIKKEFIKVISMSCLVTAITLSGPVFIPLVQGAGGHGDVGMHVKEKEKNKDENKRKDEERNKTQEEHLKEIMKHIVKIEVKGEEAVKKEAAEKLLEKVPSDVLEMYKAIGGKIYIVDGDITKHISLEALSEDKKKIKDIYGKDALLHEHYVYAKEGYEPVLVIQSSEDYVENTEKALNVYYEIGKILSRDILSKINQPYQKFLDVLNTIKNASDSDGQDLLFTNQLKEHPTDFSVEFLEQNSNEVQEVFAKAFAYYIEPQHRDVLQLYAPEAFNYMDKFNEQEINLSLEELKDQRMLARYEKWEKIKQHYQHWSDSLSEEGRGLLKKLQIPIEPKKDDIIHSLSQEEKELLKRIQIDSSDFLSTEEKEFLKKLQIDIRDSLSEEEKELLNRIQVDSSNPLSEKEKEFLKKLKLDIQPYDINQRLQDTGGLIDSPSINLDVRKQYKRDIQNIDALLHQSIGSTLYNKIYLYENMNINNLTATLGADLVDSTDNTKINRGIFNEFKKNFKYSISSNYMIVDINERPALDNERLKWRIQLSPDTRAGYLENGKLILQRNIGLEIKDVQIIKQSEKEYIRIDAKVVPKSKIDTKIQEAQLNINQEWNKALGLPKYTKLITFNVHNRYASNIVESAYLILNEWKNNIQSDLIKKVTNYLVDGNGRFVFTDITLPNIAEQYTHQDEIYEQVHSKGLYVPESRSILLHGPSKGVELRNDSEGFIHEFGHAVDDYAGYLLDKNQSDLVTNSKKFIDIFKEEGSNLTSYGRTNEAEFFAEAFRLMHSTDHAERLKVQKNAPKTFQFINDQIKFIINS

Measured: inhibition

CCOC(=O)/C=C1\NC(C)(C)Cc2cc(OC)c(OC)cc21
inactive: [1] 0.2% | [2] -0.4% | [3] -2.8%

CCn1c(O)c(/C=C2\C=Nc3ccccc32)sc1=O
inactive: [1] 2.3% | [2] 0.3% | [3] -0.8%

COc1ccccc1-c1ccc(/C=C2/C=C(CC(C)C)OC2=O)o1
inactive: [1] 4.8% | [2] 1.7% | [3] 7.1%

NNC(=O)c1ccncc1
inactive: [1] 1.1% | [2] -0.2% | [3] 5.3%

C[C@]12C=CC(=O)C=C1CCC1C3CC[C@](O)(C(=O)CO)[C@@]3(C)CC3OC312 (some centres undefined)
inactive: [1] -1.8% | [2] -2.7% | [3] -7.3%

COc1cc2c(cc1OC)-c1cc(NC3CCCCCC3)nc(=O)n1CC2
inactive: [1] -2.3% | [2] -1.4% | [3] -7.4%

CCC(C(=O)Nc1ccc2c(c1)OCCO2)c1ccccc1 (centres undefined)
inactive: [1] 0.7% | [2] -0.2% | [3] -1.8%

Cc1cn([C@H]2C=C[C@@H](CO)O2)c(=O)[nH]c1=O
inactive: [1] -1.8% | [2] -2.2% | [3] -0.8%

CC(C)CC(=O)NC(NC(=O)CC(C)C)c1cccc([N+](=O)[O-])c1
inactive: [1] 1.7% | [2] -0.3% | [3] 3.9%

CCc1ccc(/C=C2\SC(=S)N(CCC(=O)N3CCN(C)CC3)C2=O)cc1
inactive: [1] 4.9% | [2] 2.1% | [3] 4.9%

Fc1ccc(-n2cc(CNCCc3ccccn3)c(-c3ccccc3Cl)n2)cc1
inactive: [1] -1.9% | [2] 1.1% | [3] 6.5%

CCn1ccnc1CN(C)Cc1cn(-c2cccc(C)c2)nc1-c1cccc(F)c1
inactive: [1] 0.6% | [2] -0.3% | [3] -3.5%

COC(=O)c1ccc(NC(=O)C23CCC(C)(C(=O)O2)C3(C)C)cc1 (centres undefined)
inactive: [1] 0.4% | [2] -1.5% | [3] 2.4%

COc1cc(C(=O)OCCCN(C)C)cc(OC)c1OC
inactive: [1] -0.2% | [2] -0.5% | [3] 1.8%

CCOc1ccc2nc(S(N)(=O)=O)sc2c1
inactive: [1] 2% | [2] 0% | [3] 8.4%

C[N+](C)(C)CCOP(=O)(O)OP(=O)([O-])OC[C@H]1O[C@@H](n2ccc(N)nc2=O)[C@H](O)[C@@H]1O
inactive: [1] 6% | [2] 0.6% | [3] 8.1%

CC12CCC(C(=O)N(CCC#N)CCC#N)(CC1=O)C2(C)C (centres undefined)
inactive: [1] 2.1% | [2] -1.2% | [3] 1.5%

O=C(O)CCCCCN1C(=O)C(=O)/C(=C(/O)c2ccccc2)C1c1ccccc1 (centres undefined)
inactive: [1] 0.2% | [2] 0.9% | [3] -6.7%

COc1c(O)ccc2c1CN1CCc3cc4c(cc3C1C2)OCO4 (centres undefined)
inactive: [1] -8.1% | [2] -2.1% | [3] -16.1%

CCc1cc(-c2[nH]ncc2-c2ccc3c(c2)OCO3)c(O)cc1O
inactive: [1] -0.4% | [2] -0.4% | [3] 2.3%

Cc1ccc(C(=O)NC(=S)NCCCN2CCOCC2)cc1
inactive: [1] 3.6% | [2] -1.4% | [3] 6.1%

CN(C)CCN(Cc1ccccc1)c1ccccn1
inactive: [1] 2.2% | [2] 0% | [3] -0.2%

CCOCCn1c(C(C)O)nc2ccccc21 (centres undefined)
inactive: [1] 4% | [2] 0.3% | [3] 3.1%

CNS(=O)(=O)c1ccc(C)cc1
inactive: [1] -3.1% | [2] -0.5% | [3] -3.3%

CCOc1ccc2ccccc2c1CNc1nnnn1C
inactive: [1] -0.1% | [2] -1.2% | [3] -1.5%

OC[C@@H](O)[C@@H](O[C@H]1O[C@H](CO)[C@@H](O)[C@H](O)[C@H]1O)[C@H](O)[C@@H](O)CO
inactive: [1] 3.7% | [2] 0.6% | [3] 3.8%

COc1ccc(Cl)cc1C(=O)NCCc1ccc(S(=O)(=O)NC(=O)NC2CCCCC2)cc1
inactive: [1] -1.1% | [2] -1.6% | [3] -9.4%

Cc1ccccc1C(=O)NNc1ncnc2c1cnn2C
inactive: [1] 3.1% | [2] -0.7% | [3] 1.7%

CCN1CCn2c3c(c4cc(Cl)ccc42)CCCC31 (centres undefined)
inactive: [1] 0.6% | [2] 1.4% | [3] -8.7%

C(=C\c1ccccc1)/CN1CCN(C(c2ccccc2)c2ccccc2)CC1
inactive: [1] -0.8% | [2] -1.7% | [3] -9.2%

CN(C)C(=O)C(CCN1CCC(O)(c2ccc(Cl)cc2)CC1)(c1ccccc1)c1ccccc1
inactive: [1] -1.4% | [2] -1.4% | [3] 7.3%

CC/C(=C1/C(=O)CC(C)(C)C(C(=O)OC)C1=O)N1CCCC1 (centres undefined)
inactive: [1] -4.4% | [2] -1.4% | [3] -9.3%

CC12CN3CC(C)(CN(C1)C3c1ccc(Cl)cc1Cl)C2=O (centres undefined)
inactive: [1] -0.6% | [2] 0.5% | [3] 0.1%

Clc1ccc2c(c1)[C@H]1OCC[C@H]1[C@@H](c1ccco1)N2
inactive: [1] 0.3% | [2] -0.7% | [3] -4.1%

CC1(C)OC2OC(C(=O)N/N=C/c3ccccc3F)C3OC(C)(C)OC3C2O1 (centres undefined)
inactive: [1] 2.6% | [2] -1.3% | [3] -1.9%

CCCCCC#CCC#CCC#CCC#CCCCC(=O)O
inactive: [1] 5.7% | [2] -0.6% | [3] -1.6%

COC(=O)c1cc(OC)c(OC)cc1NC(=O)Nc1ccc(OC)cc1OC
inactive: [1] -4% | [2] -0.8% | [3] 5.9%

Nc1ccc2[nH]ncc2c1
inactive: [1] -1.8% | [2] -1.3% | [3] 2.9%

COc1ccccc1Oc1c(C)oc2c(CN3CCN(CCO)CC3)c(O)ccc2c1=O
inactive: [1] -2.3% | [2] -1.2% | [3] 1.4%

C[C@]12CC[C@@H]3c4ccc(O)cc4CC[C@H]3[C@@H]1CCC2=O
inactive: [1] 1.3% | [2] -2.2% | [3] -3.8%

COC(=O)CCC(=O)CN
inactive: [1] 0.5% | [2] 0.6% | [3] 0.6%

O=C(Nc1ccc(N2CCOCC2)cc1)c1ccc(-c2ccccc2[N+](=O)[O-])o1
inactive: [1] -2.6% | [2] -0.9% | [3] -10.4%

S=C(NCc1ccccc1)NCc1cccc(CNC(=S)NCc2ccccc2)c1
inactive: [1] -0.9% | [2] 0.7% | [3] -2.4%

Cn1c(=O)c2c(nc(SCCN3CCCCC3)n2C)n(C)c1=O
inactive: [1] -1.4% | [2] 0.2% | [3] -4.6%

CCc1cc2c(=O)c(-c3ccc(F)cc3)c(C)oc2cc1OCC(=O)O
inactive: [1] 3.9% | [2] 2.2% | [3] -1.1%

COc1ccccc1OCC(=O)O
inactive: [1] 1% | [2] -0.9% | [3] -1.4%

COc1ccccc1-c1c(C(F)(F)F)oc2cc(OC(=O)c3ccc([N+](=O)[O-])cc3)ccc2c1=O
inactive: [1] 0.7% | [2] -0.5% | [3] 3.7%

CC(C)(C)c1ccc(/C=C/C(=O)N2CCCCC2)cc1
inactive: [1] -0.4% | [2] -1.5% | [3] 4.7%

COC(=O)C1=NN(C(=O)c2cccc(Br)c2)C(O)(c2ccc(Cl)cc2)C1 (centres undefined)
inactive: [1] 3.1% | [2] -0.5% | [3] 1.2%

O=C(NC(=S)Nc1nc(-c2ccccc2)cs1)c1ccco1
inactive: [1] 4.3% | [2] -0.2% | [3] -0.3%

N/C(=N\OC(=O)c1ccc(Br)o1)c1ccccn1
inactive: [1] -0.2% | [2] -0.3% | [3] 0.7%

NS(=O)(=O)c1cc2c(cc1C(F)(F)F)NCNS2(=O)=O
inactive: [1] 0.5% | [2] -0.4% | [3] 5.4%

CCC(C)NCCOc1ccc(C(C)(C)c2ccccc2)cc1 (centres undefined)
inactive: [1] -2% | [2] 0.7% | [3] -12.8%

CC1=NN(C(=O)c2ccc(Br)cc2)C(O)(c2ccccc2)C1 (centres undefined)
inactive: [1] -2.9% | [2] -0.4% | [3] 4.5%

c1cnc(N2CCN(Cc3ccc4c(c3)OCO4)CC2)nc1
inactive: [1] -2.3% | [2] -1.4% | [3] -5.5%

CC1(C)CC(CNCCC(c2ccc(F)cc2)c2ccco2)CCO1 (centres undefined)
inactive: [1] 0.9% | [2] -1.4% | [3] 3.4%

C[C@]12CC[C@H]3[C@@H](CCC4=CC(=O)CC[C@@]43C)[C@@H]1CC[C@@H]2C(=O)CO
inactive: [1] 3.9% | [2] -2.4% | [3] -10%

Cc1cc(Cl)cc2c1NC(=O)[C@]21[C@@H]2C(=O)N(Cc3ccccc3)C(=O)[C@@H]2[C@@H]2CCCN21
inactive: [1] 2.1% | [2] 1.7% | [3] 2.3%

O=C(NCCc1ccccc1)C1CCN(C2CCN(Cc3ccco3)CC2)CC1
inactive: [1] -0.8% | [2] -0.7% | [3] -9.8%

CCOC(=O)NN1C(=O)c2ccccc2NC1c1ccc(OC)c(OC)c1 (centres undefined)
inactive: [1] 1.5% | [2] -0.6% | [3] -2%

O=[N+]([O-])c1ccc2cn[nH]c2c1
inactive: [1] 2.9% | [2] -0.5% | [3] 4%

c1ccc(Nc2cccc3c(Nc4ccccc4)cccc23)cc1
inactive: [1] -3.6% | [2] -3% | [3] -25.4%

OC(CCCN1CCCCC1)(c1ccccc1)c1ccccc1
inactive: [1] 3.3% | [2] 0% | [3] 7.6%
